Test results taken from PubChem BioAssay (NCI).
The panel holds about 83,000 compounds, 20% with a hit somewhere; the sample as a whole holds those more often.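 Each cell line was grown in a 96-well plate and treated with one concentration of compound for 48 hours. Values below 10 were considered active.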 Values without a mark were called inactive. Active and inactive are the calls of the source.

Columns and labels:
Test in all cases: NCI-60 one-dose screen, 48 h (100 = growth as untreated, 0 = no growth, -100 = all killed)
HCT-15 colon = settings: 10 µM unless noted
HT29 colon = settings: 10 µM unless noted
SNB-75 CNS = settings: 10 µM unless noted
SNB-19 CNS = settings: 10 µM unless noted
U251 CNS = settings: 10 µM unless noted
PC-3 prostate = settings: 10 µM unless noted
SK-MEL-5 melanoma = settings: 10 µM unless noted
UACC-62 melanoma = settings: 10 µM unless noted
LOX IMVI melanoma = settings: 10 µM
SK-MEL-28 melanoma = settings: 10 µM unless noted
SK-MEL-2 melanoma = settings: 10 µM unless noted
SN12C renal = settings: 10 µM unless noted
UO-31 renal = settings: 10 µM unless noted
TK-10 renal = settings: 10 µM unless noted
ACHN renal = settings: 10 µM unless noted
CAKI-1 renal = settings: 10 µM unless noted
A498 renal = settings: 10 µM unless noted
CCRF-CEM leukemia = settings: 10 µM unless noted
MOLT-4 leukemia = settings: 10 µM unless noted

Row | SMILES | growth (HCT-15 colon) | growth (HT29 colon) | growth (SNB-75 CNS) | growth (SNB-19 CNS) | growth (U251 CNS) | growth (PC-3 prostate) | growth (SK-MEL-5 melanoma) | growth (UACC-62 melanoma) | growth (LOX IMVI melanoma) | growth (SK-MEL-28 melanoma) | growth (SK-MEL-2 melanoma) | growth (SN12C renal) | growth (UO-31 renal) | growth (TK-10 renal) | growth (ACHN renal) | growth (CAKI-1 renal) | growth (A498 renal) | growth (CCRF-CEM leukemia) | growth (MOLT-4 leukemia)
1 | Cc1onc(-c2ccccc2Cl)c1C(=O)Cl | 98.2% | 106% | 78.1% | 99.2% | 96.8% | 90.7% | 106% | 99% | 95.1% | 92.6% | 113% | 95.7% | 91.2% | 110% | 96.2% | 93.5% | 95.9% | 90.9% | 114%
2 | C=COC(=O)C(C)(C)C | 102% | 104% | 90.4% | 95.3% | 99.4% | 95.3% | 99.9% | 99.9% | 96.4% | 108% | 94.7% | 93.6% | 84.5% | 98.6% | 108% | 92.2% | 95.1% | 91.9% | 92.5%
3 | C1C[S+]2CC[S+]1CC2 | 105% | 98.9% | 117% | 103% | 96.4% | 101% | 98.8% | 104% | 95.8% | 118% | 101% | 101% | 106% | 97.9% | 99.2% | 108% | 105% | 89.9% | 100%
4 | CC(C)N(CCCC#N)C(C)C | 96.7% | 86.6% | 85.2% | 90.7% | 92.4% | 86.7% | 103% | 95.2% | 97.7% | 95.3% | 121% | 94% | 86% | 104% | 98% | 95.1% | 79.4% | 86.9% | 112%
5 | CCN(CC)CCN1CNC(=S)NC1 | 106% | 104% | 107% | 104% | 105% | 101% | 104% | 105% | 95.8% | 114% | 95.1% | 98.4% | 83.7% | 103% | 102% | 106% | 105% | 97.8% | 97.1%
6 | CCOC(=O)CNC | 99.1% | 117% | 83.4% | 100% | 89.4% | 93.9% | 101% | 94.8% | 95.6% | 105% | 117% | 96.4% | 107% | 126% | 91.1% | 94.6% | 83.1% | 92.3% | 103%
7 | O=C(O)c1ccc([N+](=O)[O-])cc1S(=O)(=O)O | 106% | 99% | 118% | 105% | 94.9% | 100% | 99.7% | 101% | 98.1% | 103% | 95.9% | 103% | 102% | 99.3% | 106% | 110% | 108% | 81.2% | 105%
8 | CC(=O)OC/C(C)=C\CC(C)COC(C)=O (stereo not given) | 98.8% | 113% | 81.5% | 94.9% | 101% | 93.9% | 104% | 101% | 98.8% | 94.6% | 113% | 99.6% | 87.7% | 112% | 96.9% | 96.3% | 95.7% | 96.9% | 111%
9 | CCOC(=O)CSCCC#N | 100% | 97.9% | 97% | 104% | 105% | 97.8% | 111% | 99.3% | 96.3% | 96.6% | 105% | 97.9% | 98.8% | 101% | 95.2% | 96% | 83.1% | 102% | 91.5%
10 | CC(CC(CCC(=O)O)(c1ccccc1)c1ccccc1)N(C)C (stereo not given) | 95.6% | 105% | 99.6% | 110% | 92.3% | 103% | 95.5% | 103% | 98.8% | 104% | 104% | 99.2% | 91.4% | 98.2% | 106% | 95% | 95% | 98.9% | 107%
11 | COc1ccc2c(Cl)cc(NC(=O)Nc3c(C)cccc3C)nc2c1 | 95.7% | 88% | -24.7% (active) | 79.3% | 76.1% | 72.4% | 63.6% | 87.7% | 60.7% | 97% | 106% | 82.6% | 14.4% | 35% | 41.9% | 11.1% | 36.1% | 86.5% | 81.6%
12 | Cc1ccc(C(C)C)c(OCC(=O)O)c1 | 101% | 109% | 99.3% | 104% | 96.1% | 98.7% | 100% | 100% | 102% | 106% | 118% | 100% | 97% | 107% | 112% | 110% | 73.6% | 96.8% | 111%
13 | Cn1/c(=N\N=C\c2ccccc2OCCO)sc2ccccc21 | 82.4% | 109% | 115% | 96.7% | 100% | 76.5% | 88% | 90% | 100% | 124% | 104% | 102% | 57.2% | 109% | 92.5% | 88.9% | 103% |  | 62.7%
14 | CC(O)C(F)(F)C(F)(F)C(F)(F)F (stereo not given) | 88.2% | 99.9% | 103% | 112% | 103% | 110% | 101% | 115% | 107% | 108% | 111% | 110% | 95.3% | 102% | 93.8% | 99.2% | 120% | 108% | 96.4%
15 | CC1(C)CCC(C)(C)NC(=S)N1 | 98.7% | 107% | 105% | 102% | 104% | 100% | 105% | 105% | 96.1% | 109% | 94.1% | 97.1% | 88.2% | 98% | 104% | 100% | 112% | 102% | 97.5%
16 | Cc1cc(=O)n(Nc2ccccc2)c(O)c1C#N | 112% | 105% | 97.4% | 103% | 103% | 99.4% | 104% | 103% | 96.6% | 111% | 96.4% | 99.4% | 62% | 104% | 104% | 92.5% | 115% | 99.8% | 103%
17 | O=Cc1ccc(F)cc1 | 93.4% | 103% | 90.3% | 103% | 101% | 101% | 99.8% | 102% | 101% | 102% | 129% | 98% | 82% | 113% | 95.6% | 88.4% | 103% |  | 110%
18 | CS(=O)(=O)c1ccc(/C=C\C(=O)O)cc1 | 96.1% | 104% | 80.2% | 102% | 104% | 98.1% | 99.5% | 111% | 98% | 105% | 109% | 103% | 83.5% | 101% | 108% | 98.2% | 48.6% | 101% | 111%
